CYP2C9 act – CYP2C9 (human) activation; P11712; recombinant CYP2C9, luciferin-H conversion, luminescence; hits give high values; factor 1 = untreated enzyme, 0 = blocked; activation factor at 5 µM; 1.4% of 96,000 active; AID 1024;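 active = activation factor of 2 or more for CYP2C9 at a 5 µM dose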;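 also: 0 = sulfaphenazole-blocked wells and 1 = vehicle-only wells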
sEH act – increases human soluble epoxide hydrolase activity. P34913. purified human sEH enzymatic activity, activator screen. activation, % at 2 µM. 0.04% of 91,000 active; in the data active = activation above about 37%
sEH inhibitor – soluble epoxide hydrolase (human) inhibition | inhibition, % at 2 µM | recombinant human sEH enzymatic activity assay | 0.34% of 91,000 active; in the data active = inhibition above about 80%
CYP2C9 inh – inhibitors of human CYP2C9; P11712; CYP2C9 Supersomes, luciferin-H conversion, luminescence; inhibition, % at 5 µM; 20% of 96,000 active; AID 777;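 active = blocking of liver enzyme CYP2C9 beyond about 50% at 5 µM, limit read from the data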
CYP2C19 inh – blocks human cytochrome P450 2C19; inhibition, % at 5 µM; CYP2C19 Supersomes, luciferin-H EGE luminescence, 30 min; 21% of 96,000 active; AID 778;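 active = CYP2C19 inhibition above a set limit at 5 µM in the primary screen, cut at about 50% in these data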;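 also: plate controls were negative control wells for no effect and 2.5 mM tranylcypromine positive control for full effect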
CYP2C19 act – increases human CYP2C19 enzyme activity | recombinant CYP2C19, luciferin-H EGE luminescence; hits give high values; 0 = fully inhibited enzyme, 1 = untreated enzyme | activation factor at 5 µM | 96,000 tested, under 10 active;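 active = activation factor of at least 2 at 5 µM in the primary screen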;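 also: 0 = wells with 2.5 mM tranylcypromine and 1 = vehicle-only wells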
* = called active by the depositor; / = no result given. Shown are actives, neighbours in structure and some others; about 27% of the full set was active somewhere.

SMILES | CYP2C9 act | sEH act | sEH inhibitor | CYP2C9 inh | CYP2C19 inh | CYP2C19 act
COc1ccc(CC(=O)OCC(=O)NC(=O)NC23CC4CC(CC(C4)C2)C3)cc1 | 0.3 | -31 | 30 | 66* | 32 | 0.7
O=C(COc1ccccc1Br)NCc1ccccn1 | 0.6 | -12 | 11 | 37 | 65* | 0.3
CC(C)NC(=O)CSc1nc(Cc2cccs2)nc2ccccc12 | 0.7 | 0 | -2 | 33 | 50 | 0.5
COc1ccc(OCCC(=O)OCC(=O)NC(=O)NC(C)(C)C)cc1 | 0.2 | -11 | 12 | 83* | 84* | 0.2
Cc1ccc(S(=O)(=O)Nc2c(C)ccc3nsnc23)cc1 | / | 4 | 0 | / | / | /
COCCNC(=O)CSc1nc(-c2ccccc2)c(-c2ccccc2)o1 | 0.3 | -3 | 2 | 71* | 82* | 0.2
C=CCn1c(SCC(=O)Nc2nccs2)nnc1-c1cc2cccc(OC)c2o1 | 1.7 | -1 | 4 | -73 | 9 | 0.9
CSc1nnc(-c2cc3c(-c4ccccc4)nn(C)c3s2)n1C | 0.8 | 0 | 2 | 16 | 4 | 1
CCCCNC(=S)NNC(=O)c1sccc1C | 0.9 | 10 | -12 | 12 | 88* | 0.1
COc1ccc(N(CC(=O)Nc2ccc(C)cn2)S(=O)(=O)c2c(C)noc2C)cc1 | 0.3 | / | / | 70* | 73* | 0.3
COC(=O)c1ccccc1NC(=O)CSc1nc(NC(=O)c2ccccc2)c2c(C)c(C)oc2n1 | 0.1 | 0 | -1 | 87* | 69* | 0.3
COc1cc(-c2nc3cnccn3c2Nc2ccc(C)cc2)ccc1O | 0.5 | -2 | 4 | 55* | 80* | 0.2
CC1CCCC(C)N1C(=O)Cn1c(=O)sc2ccccc21 (stereo unspecified) | 1 | 0 | 4 | 4 | 67* | 0.3
Cc1cc2nc(SCC(=O)N(C)C)c3c(c2cc1C)CCCC3 | 0.8 | -10 | 11 | 18 | 2 | 1
Cc1ccc(C)c2[nH]c(=O)c(C(c3nnnn3Cc3ccco3)N3CCc4ccccc4C3)cc12 (stereo unspecified) | 0.2 | 12 | -13 | 81* | 95* | 0
CC1CCCC(NC(=O)CC2Nc3ccccc3NC2=O)C1C (stereo unspecified) | 1.4 | 2 | -3 | -38 | 20 | 0.8
CCCn1nc2cc(C(=O)NCCc3cccs3)ccc2c1OCC | 0.7 | 4 | -7 | 34 | 54* | 0.5
O=C1c2ccccc2C(=O)C1c1nccc2ccccc12 | 0.4 | / | / | 58* | 45 | 0.5
c1ccc(-c2cc(-c3nn4c(-c5ccco5)nnc4s3)c3ccccc3n2)cc1 | 0.2 | 2 | 0 | 77* | 37 | 0.6
O=c1c(/C=C(\O)c2ccccc2)nc2ccccc2n1-c1ccccc1 | 0.7 | -2 | 1 | 34 | 46 | 0.5
O=C(NC1CCN(Cc2ccccc2)CC1)C1CCCN(c2nnc(-n3cccc3)s2)C1 (stereo unspecified) | 0.5 | / | / | 49 | 12 | 0.9
CCOC(=O)c1c(C)[nH]c(C(=O)CN2CC(C)OC(C)C2)c1C (stereo unspecified) | 0.8 | 21 | -20 | 17 | 28 | 0.7
O=S(=O)(c1ccc(Cl)cc1)c1ccccn1 | 2.1* | 6 | -4 | -108 | 17 | 0.8
Cc1cccc(NC(=O)Cc2ccc(F)cc2)c1 | 0.4 | -7 | 1 | 58* | 96* | 0
O=S(=O)(NCc1cccnc1)c1ccccc1 | 1.1 | 3 | -4 | -5 | 16 | 0.8
SMILES | CYP2C9 act | sEH act | sEH inhibitor | CYP2C9 inh | CYP2C19 inh | CYP2C19 act
CC(C)(C)OC(=O)NC(CCNC=C1C(=O)OC(C)(C)OC1=O)C(=O)O (stereo unspecified) | 0.8 | -9 | 9 | 15 | -12 | 1.1
COC(=O)c1sccc1NC(=O)c1csc(C)c1 | 0.9 | -2 | -3 | 10 | 47 | 0.5
O=C(NCCc1ccccc1)C1CCCN(C(=O)NC2CCCCC2)C1 (stereo unspecified) | 1 | -61 | 62 | 4 | -12 | 1.1
CS(=O)(=O)N(CC(=O)N1CCCC1)c1cccc(Cl)c1 | 0.9 | / | / | 6 | 57* | 0.4
CCCCc1c(C)c2ccc(OCC(C)=O)cc2oc1=O | 0.7 | / | / | 28 | 30 | 0.7
Cc1ccc(N(CC(=O)O)S(C)(=O)=O)cc1Cl | 0.9 | 2 | -2 | 6 | 1 | 1
CCOc1ccc(-n2c(SCC(=O)Nc3ccc4c(c3)OCCO4)nc3c(c2=O)SCC3)cc1 | 0.4 | 6 | -3 | 63* | 77* | 0.2
O=C(c1ccc2c(=O)n(-c3ccccc3)c(=O)[nH]c2c1)N1CCCCC1 | 1.1 | -2 | 4 | -5 | -9 | 1.1
Cc1nn(-c2ccccc2)c2c1C(c1ccco1)C(C#N)=C(N)O2 (stereo unspecified) | 0.2 | 6 | -9 | 79* | 27 | 0.7

Bioassay records deposited in PubChem by several laboratories.
